Screens: PubChem, several laboratories
GDH-TPI counter-1: GDH-TPI coupling enzyme inhibitors, primary screen, artefact control for M. tuberculosis FBA inhibitor project, biochemical, absorbance, full deck; GDH-TPI coupled enzyme counterscreen, NADH absorbance; inhibition, % at 4.8 µM; hit rate 1.2% among 360,000; AID 588335, 2011; in the data active means inhibition above about 30%;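 further: 0% = DMSO wells and 100% = wells lacking the enzyme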
Mtb bLac sens: beta-lactam sensitization of Mtb H37Rv, H37Rv; M. tuberculosis H37Rv growth with meropenem, percent inhibition; inhibition, % at 25 µM; hit rate 0.27% among 330,000; AID 434955, 2010; call rule not given here;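 further: growth measured after seven days incubation then overnight dye step; 0% = bacteria only wells and 100% = bacteria with antibiotic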
Mtb FBA inh: Mtb FBA enzyme inhibitors, primary screen, biochemical, fluorescence, strain H37Rv. Fructose-bisphosphate aldolase (Mycobacterium tuberculosis (strain ATCC 25618 / H37Rv)), …. purified M. tuberculosis FBA, fluorescence read-out. inhibition, % at 1 µM. hit rate 2.3% among 360,000. AID 588726, 2011;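 further: 0% = vehicle and 100% = reference inhibitor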
Target sequence (P9WQA3 whole entry, looked up): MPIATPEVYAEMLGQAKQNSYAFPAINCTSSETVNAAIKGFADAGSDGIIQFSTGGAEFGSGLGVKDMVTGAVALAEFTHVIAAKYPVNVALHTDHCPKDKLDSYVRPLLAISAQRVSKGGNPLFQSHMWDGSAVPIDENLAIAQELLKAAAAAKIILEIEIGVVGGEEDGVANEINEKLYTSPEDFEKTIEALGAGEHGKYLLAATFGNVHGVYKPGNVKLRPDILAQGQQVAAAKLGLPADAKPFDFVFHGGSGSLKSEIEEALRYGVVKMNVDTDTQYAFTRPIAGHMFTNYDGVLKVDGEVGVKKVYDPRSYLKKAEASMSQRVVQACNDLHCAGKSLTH
VHR inh abs: VHR1 phosphatase inhibitors, primary screen, biochemical, absorbance, uHTS; recombinant VHR phosphatase, pNPP absorbance; hit rate 0.52% among 290,000; Dual specificity protein phosphatase 3 (Homo sapiens), P51452; inhibition, % at 13.3 µM; in the data active means inhibition above about 50%
Target sequence (P51452 whole entry, looked up): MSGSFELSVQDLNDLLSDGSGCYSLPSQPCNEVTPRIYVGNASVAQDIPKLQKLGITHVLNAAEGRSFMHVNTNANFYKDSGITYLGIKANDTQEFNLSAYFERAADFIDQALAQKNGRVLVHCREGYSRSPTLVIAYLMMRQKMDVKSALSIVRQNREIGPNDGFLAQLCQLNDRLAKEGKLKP
Mtb hypoxia rep: PubChem AID 1159583; fluorescence inhibition, % (concentration not given with the values); hit rate 0.1% among 300,000; M. tuberculosis hypoxia-regulated fluorescent reporter, fluorescence; in the data active means fluorescence inhibition mostly above about 23%, no sharp cut-off; inactive means mostly below about 17%
Mtb FBA confirm: M. tuberculosis aldolase blockers, biochemical, fluorescence, strain H37Rv, confirmation; hit rate 78% among 5,600; shares compounds with Mtb FBA inh; AID 651616, 2012; purified M. tuberculosis FBA, fluorescence read-out; inhibition, % at 1 µM;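 further: 0% = vehicle wells and 100% = reference inhibitor wells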
GDH-TPI counter-2: GDH-TPI coupling enzyme inhibitors, artefact control for M. tuberculosis FBA inhibitor project, biochemical, fluorescence, high throughput; shares compounds with Mtb FBA inh; GDH-TPI coupled enzyme counterscreen; inhibition, % at 1 µM; hit rate 81% among 5,600; AID 652141, 2013; in the data active means inhibition above about 10%
Active calls of the source: *; . = no result shown; + = active, no number. Only some compounds are listed: those with a hit (about 3.6% of all), similar ones and a draw of the others. Unless noted, no stated cut-off is given here; in the data, active means inhibition above about 27%; inactive means the rest.

SMILES	GDH-TPI counter-1	Mtb bLac sens	Mtb FBA inh	VHR inh abs	Mtb hypoxia rep	Mtb FBA confirm	GDH-TPI counter-2
O=C(c1cnc2ccc(Cl)cc2c1Cl)N1CCOCC1	-4	.	-2	39	-3	.	.
COc1ccc2oc(C(=O)OCC(=O)N3CCCC(C)C3)c(C)c2c1 (stereo not given)	6	5	63*	.	-2	61*	55*
CN(C)c1nc(-c2cccs2)cc(C(F)(F)F)c1C#N	17	8	35*	18	4	0	-4
COc1ccc2c(CC(=O)O)cc(=O)oc2c1	12	-2	66*	0	-1	+	+
CC(=NNC(=O)CNS(=O)(=O)c1ccccc1)c1ccc(Br)cc1	.	.	.	.	13	.	.
CC1=CC2=NC(=O)CC(C)(C(=O)N(CC(=O)NC3CCCC3)c3ccccc3C)N2C=C1 (stereo not given)	10	0	62*	-8	9	+	+
COc1ccc2oc(C(=O)OCC(=O)N3CCCCC3)c(C)c2c1	4	-8	37*	.	2	125*	113*
NC(=O)c1ccccc1NCC(=O)c1ccc(F)cc1	-4	-2	31*	20	6	103*	87*
CC(=O)Nc1ccc(-c2cc(C(=O)O)c3ccc(C)cc3n2)cc1	0	0	47*	32	2	5	-5
O=C(NCC1CCCO1)c1ccc2c(c1)N(Cc1ccc(F)cc1Cl)C(=O)CS2 (stereo not given)	-1	7	-3	2	2	.	.
COc1ccc(C(C)=NNC(=O)CNC(=O)COc2ccccc2)c(OC)c1	.	.	.	.	-3	.	.
O=C1CCCC2=C1C(c1ccco1)Nc1ccc3ccccc3c12 (stereo not given)	22	5	95*	15	.	110*	77*
Cc1cc(Br)cc(C=NNC(=O)c2ccc3c(c2)OCO3)c1O	.	.	.	.	3	.	.
Clc1ccc(CNc2ccccn2)cc1	-2	-2	0	12	-5	.	.
CC(=NNC(=O)Cn1cnc2ccccc21)c1cccs1	.	.	.	.	6	.	.
CCOC(=O)CN(c1ccccn1)S(=O)(=O)c1ccc(OC)cc1	13	-10	46*	22	5	138*	100*
S=c1[nH]nc(-c2cccnc2)n1N=Cc1cccs1	.	.	.	.	7	.	.
Nc1nnnn1CC(=O)NN=C/C=C/c1ccccc1	.	.	.	.	6	.	.
CCCCn1nc2cc(C(=O)NC[C@@H]3CCCO3)ccc2c1OCC	5	2	63*	17	.	124*	95*
COc1cc(C)cc2oc(=O)c(CC(=O)N3C[C@H]4C[C@@H](C3)c3cccc(=O)n3C4)c(C)c12	4	9	81*	9	.	139*	124*
Cc1nc(NCCCn2ccnc2)c2oc3ccccc3c2n1	0	-5	-1	-8	6	.	.
NC(COc1ccc(Cl)cc1Cl)=NO	.	.	.	.	1	.	.
Cn1c(=O)c2cc(NC(=S)NC3CC3)ccc2n1Cc1cccc(C(F)(F)F)c1	8	.	30*	.	.	121*	80*
COC(=O)c1ccc(OCC(=O)Nc2ccsc2C(=O)OC)cc1	0	2	2	26	5	.	.
CCCc1cc(=O)oc2cc(OC3CCCCC3=O)ccc12 (stereo not given)	14	2	45*	9	4	26	22*
SMILES	GDH-TPI counter-1	Mtb bLac sens	Mtb FBA inh	VHR inh abs	Mtb hypoxia rep	Mtb FBA confirm	GDH-TPI counter-2
ON=Cc1cn(-c2ccccc2)nc1-c1cccnc1	.	.	.	.	7	.	.
Cc1nn(C(=O)CNC(=O)c2ccccc2)c(C)c1C	-2	-2	3	22	6	.	.
COC(=O)c1ccc(C(=O)OC)c(NC(=S)N2CCCCC2C)c1 (stereo not given)	2	-2	100*	4	.	60*	59*
CNC(=O)c1ccc(-c2sc3nc(N4CCOCC4)c4c(c3c2N)CC(C)(C)OC4)o1	24	1	41*	11	.	45*	30*
CC(C)(C)c1ccc(C(=O)NN=Cc2ccc(OCCCF)cc2)cc1	.	.	.	.	-3	.	.
CC(CC(=O)Nc1ccccn1)=NNC(=O)C(=O)Nc1ccccc1C	.	.	.	.	4	.	.
O=C1NC(Cc2ccccc2)C(=O)N2C1C[C@@]1(Br)c3ccccc3N(S(=O)(=O)c3ccc(F)cc3)C21 (stereo not given in full)	.	.	.	.	1	.	.
COC(=O)[C@@]12CCCCN1C(c1ccc(-c3ccc(C(C)=O)cc3)cc1)C1C(=O)N(C)C(=O)C12 (stereo not given in full)	.	.	.	.	-2	.	.
CCCC(=NNC(=O)c1ccc(OC)c(OC)c1)c1ccccc1	.	.	.	.	-2	.	.
CCc1ccn2cc(-c3ccc4c(c3)OCO4)nc2c1	13	0	91*	19	9	65*	43*
COc1ccc2ccc(=O)oc2c1	16	-11	68*	0	.	88*	82*
CON=C/C(C#N)=C/c1ccc(OC)c(OC)c1	.	.	.	.	6	.	.
Cc1nc(NCc2ccco2)c2c3c(sc2n1)CCC3	-5	33	4	39	.	.	.
COc1ccc(C(=O)Nc2cccc(C(C)=NNC(=O)c3ccc([N+](=O)[O-])c(C)c3)c2)cc1OC	.	.	.	.	11	.	.
CCCN1CCC(=O)N(C(CSc2ccccc2)CC(C)C)CC1 (stereo not given)	.	.	.	.	-4	.	.
O=C(O)c1cccc(Nc2ncnc3ccccc23)c1	14	2	49*	18	3	83*	78*
N#Cc1ccc(-c2ccc3c(c2)OCO3)nc1SCC(=O)OCc1ccccc1	5	-6	60*	15	8	67*	44*
COc1cc(C=Nn2c(-c3cc(C)[nH]n3)n[nH]c2=S)cc(OC)c1OC	.	.	.	.	-1	.	.
O=C(C1=CC(c2ccc(C(F)(F)F)cc2)CC(OCCCCO)O1)N1CCCCCCC1 (stereo not given)	.	.	.	.	0	.	.
Cc1cc(=O)n2c(nc3ccccc32)[nH]1	-3	-1	37*	0	7	64*	42*
CC(=O)N1N=C(c2ccncc2)OC12CCCCCC2	7	5	77*	22	13	+	+
COc1ccc(C(=O)C2CC[C@](C)(C(=O)O)C2(C)C)cc1 (stereo not given in full)	.	.	.	.	6	.	.
